According to PubChem BioAssay (NCI):
The panel holds about 79,000 compounds, 15% with a hit somewhere; the sample as a whole holds those more often. Active and inactive are the calls of the source. No stated cut-off is given here; in the data, active means growth inhibition above about 70%; inactive means the rest.

Columns and labels:
[1] = NCI Yeast Anticancer Drug Screen. Data for the mlh1 strain (AID 171);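 further: 0% = growth of vehicle-treated control cultures of the same strain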; settings: S. cerevisiae mlh1 strain growth inhibition, stronger effect = higher value
How it was run: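 Read-out: growth inhibition versus vehicle controls. Strain: engineered yeast with a defined DNA repair or cell cycle defect, compound-treated.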

[2] = NCI Yeast Anticancer Drug Screen. Data for the sgs1 strain (AID 173);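 further: 0% = growth of vehicle-only control cultures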; settings: S. cerevisiae sgs1 mutant, stronger effect = higher value
How it was run: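 Read-out: yeast growth inhibition relative to vehicle controls, following compound exposure of a strain with a defined DNA repair/cell cycle alteration.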

[3] = NCI Yeast Anticancer Drug Screen. Data for the mlh1 rad18 strain (AID 175); settings: S. cerevisiae mlh1 rad18 strain growth inhibition, stronger effect = higher value
How it was run: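 Yeast w/ defined DNA-repair lesions; compound exposure; growth vs vehicle controls → % inhibition.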

[4] = NCI Yeast Anticancer Drug Screen. Data for the rad18 strain (AID 177); settings: S. cerevisiae rad18 mutant growth inhibition, stronger effect = higher value
How it was run: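 Readout: growth inhibition vs vehicle controls. Cells: genetically altered yeast strain, DNA repair defect.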

[5] = NCI Yeast Anticancer Drug Screen. Data for the rad52 strain (AID 147);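 further: 0% = growth of vehicle-treated control cultures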; settings: S. cerevisiae rad52 mutant growth inhibition, stronger effect = higher value
How it was run: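 Read-out: growth inhibition versus vehicle-treated controls. Cells were a DNA repair-deficient yeast strain treated with compounds.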

[6] = NCI Yeast Anticancer Drug Screen. Data for the wt1 strain (AID 149);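 further: 0% = growth of vehicle-treated wt1 cultures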; settings: S. cerevisiae wt1 strain (SPY 50644) growth inhibition, stronger effect = higher value
How it was run: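 wt1 yeast, compound-treated; % growth inhibition vs vehicle control.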

[7] = NCI Yeast Anticancer Drug Screen. Data for the rad50EPP+ strain (AID 151);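 further: 0% = growth of vehicle-treated control cultures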; settings: S. cerevisiae rad50 mutant strain, stronger effect = higher value
How it was run: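 Growth inhibition read against vehicle controls in rad50EPP+ yeast, a strain altered in DNA damage repair, after compound exposure.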

[8] = NCI Yeast Anticancer Drug Screen. Data for the mgt1 strain (AID 153); settings: S. cerevisiae mgt1 mutant growth inhibition, stronger effect = higher value
How it was run: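 mgt1 yeast grown with test compound; read-out is growth inhibition versus vehicle-treated cultures.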

[9] = NCI Yeast Anticancer Drug Screen. Data for the rad50 strain (AID 155);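 further: 0% = growth of vehicle-only cultures of the same strain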; settings: S. cerevisiae rad50 strain growth inhibition, stronger effect = higher value
How it was run: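 Genetically altered yeast (DNA repair pathway); compound treatment; growth inhibition vs vehicle ctrl.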

[10] = NCI Yeast Anticancer Drug Screen. Data for the mec2-1 strain (AID 157); settings: S. cerevisiae mec2-1 strain, stronger effect = higher value
How it was run: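 Yeast mec2-1 mutant treated with compound. Readout: growth inhibition vs vehicle controls.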

[11] = NCI Yeast Anticancer Drug Screen. Data for the rad14 strain (AID 159);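 further: 0% = growth of vehicle-treated control cultures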; settings: S. cerevisiae rad14 strain growth inhibition, stronger effect = higher value
How it was run: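 Test compounds were applied to a repair-deficient yeast strain. Its growth was then compared with that of cultures given vehicle alone, and inhibition was expressed relative to those controls.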

[12] = NCI Yeast Anticancer Drug Screen. Data for the sgs1 mgt1 strain (AID 161);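 further: 0% = growth of cultures given vehicle only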; settings: S. cerevisiae sgs1 mgt1 strain, stronger effect = higher value
How it was run: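 Genetically altered yeast, compound exposure, growth inhibition relative to vehicle.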

[13] = NCI Yeast Anticancer Drug Screen. Data for the CLN2oe strain (AID 163);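 further: 0% = growth of vehicle-only control cultures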; settings: S. cerevisiae CLN2oe strain, stronger effect = higher value
How it was run: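 Read-out: yeast growth inhibition, expressed relative to vehicle-only controls. The strain bears an engineered cell-cycle alteration.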

[14] = NCI Yeast Anticancer Drug Screen. Data for the cln2 rad14 strain (AID 165);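 further: 0% = growth equal to vehicle treated cultures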; settings: S. cerevisiae cln2 rad14 strain, stronger effect = higher value
How it was run: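 cln2 rad14 yeast strain; compound exposure; growth inhibition read vs vehicle controls.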

[15] = NCI Yeast Anticancer Drug Screen. Data for the bub3 strain (AID 167); settings: S. cerevisiae bub3 mutant strain, stronger effect = higher value
How it was run: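 Yeast carrying a defined mutation is treated with each compound, and growth is compared with that of vehicle-exposed cells to give inhibition.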

[16] = NCI Yeast Anticancer Drug Screen. Data for the wt2 strain (AID 169);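 further: 0% = growth of vehicle-treated yeast cultures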; settings: S. cerevisiae wt2 strain growth inhibition, stronger effect = higher value
How it was run: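 Read-out: growth inhibition versus vehicle-treated control cultures after compound exposure of the yeast strain.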

[17] = at 5.0 µM (retest, dose inferred, filed as 0.5)
[18] = at 50.0 µM (retest, dose inferred, filed as 5.0)

Measured: growth inhibition

S=C1C(=Nc2ccccc2)N(c2ccccc2)/C(=N\c2ccccn2)N1c1ccccc1
active: [1]; at 33.0 µM 99% | [1]; at 100.0 µM 96% | [2]; at 33.0 µM 99% | [2]; at 100.0 µM 94% | [3]; [17] 76% | [3]; [18] 97% | [3]; at 50.0 µM 97.8% | [4]; at 33.0 µM 99% | [4]; at 100.0 µM 87%
inactive: [2]; at 1.2 µM -2% | [2]; at 3.7 µM 4% | [2]; at 11.0 µM 66% | [4]; at 1.2 µM -3% | [4]; at 3.7 µM -3% | [4]; at 11.0 µM 57%

O=[N+]([O-])c1cc[n+]([O-])c(Cl)c1
inactive: [5]; at 1.2 µM 1% | [5]; at 3.7 µM 12% | [5]; at 11.0 µM 10% | [6]; at 1.2 µM -17% | [6]; at 3.7 µM -26% | [6]; at 11.0 µM -19% | [7]; at 1.2 µM 8% | [7]; at 3.7 µM 14% | [7]; at 11.0 µM 44% | [8]; at 1.2 µM 12% | [8]; at 3.7 µM -4% | [8]; at 11.0 µM 24% | [9]; at 1.2 µM 1% | [9]; at 3.7 µM 9% | [9]; [17] 9% | [9]; at 11.0 µM 28% | [10]; at 1.2 µM 5% | [10]; at 3.7 µM 15% | [10]; [17] -3% | [10]; at 11.0 µM 26% | [11]; at 1.2 µM 1% | [11]; at 3.7 µM 5% | [11]; at 11.0 µM 19% | [12]; [17] 1% | [13]; at 1.2 µM -6% | [13]; at 3.7 µM -4% | [13]; at 11.0 µM 12% | [14]; [17] 10% | [15]; at 1.2 µM -16% | [15]; at 3.7 µM -16% | [15]; [17] 5% | [15]; at 11.0 µM -8% | [16]; at 1.2 µM -55% | [16]; at 3.7 µM -50% | [16]; at 11.0 µM -42% | [2]; at 1.2 µM 8% | [2]; at 3.7 µM 10% | [2]; at 11.0 µM 34% | [3]; [17] 1% | [4]; at 1.2 µM -25% | [4]; at 3.7 µM -21% | [4]; at 11.0 µM -5%
active: [5]; at 33.0 µM 82% | [5]; at 100.0 µM 98% | [6]; at 33.0 µM 100% | [6]; at 100.0 µM 99% | [7]; at 33.0 µM 94% | [7]; at 100.0 µM 98% | [8]; at 33.0 µM 99% | [8]; at 100.0 µM 99% | [9]; at 33.0 µM 100% | [9]; [18] 99% | [9]; at 50.0 µM 99.5% | [9]; at 100.0 µM 100% | [10]; at 33.0 µM 100% | [10]; [18] 99% | [10]; at 50.0 µM 99.7% | [10]; at 100.0 µM 99% | [11]; at 33.0 µM 97% | [11]; at 100.0 µM 100% | [12]; [18] 99% | [12]; at 50.0 µM 99.8% | [13]; at 33.0 µM 79% | [13]; at 100.0 µM 99% | [14]; [18] 98% | [14]; at 50.0 µM 99% | [15]; at 33.0 µM 98% | [15]; [18] 99% | [15]; at 50.0 µM 99.5% | [15]; at 100.0 µM 99% | [16]; at 33.0 µM 99% | [16]; at 100.0 µM 99% | [2]; at 33.0 µM 100% | [2]; at 100.0 µM 100% | [3]; [18] 99% | [3]; at 50.0 µM 99.5% | [4]; at 33.0 µM 98% | [4]; at 100.0 µM 99%

O=C(Nc1cccs1)c1ccccc1
inactive: [5]; at 1.2 µM -5% | [5]; at 3.7 µM -3% | [5]; at 11.0 µM -5% | [5]; at 33.0 µM 3% | [5]; at 100.0 µM 67% | [6]; at 1.2 µM -5% | [6]; at 3.7 µM -6% | [6]; at 11.0 µM -8% | [6]; at 33.0 µM -6% | [6]; at 100.0 µM 48% | [7]; at 1.2 µM -1% | [7]; at 3.7 µM 7% | [7]; at 11.0 µM 10% | [7]; at 33.0 µM 18% | [7]; at 100.0 µM 38% | [8]; at 1.2 µM -1% | [8]; at 3.7 µM -4% | [8]; at 11.0 µM -4% | [8]; at 33.0 µM 5% | [9]; at 1.2 µM -4% | [9]; at 3.7 µM -8% | [9]; [17] -155% | [9]; at 11.0 µM 10% | [9]; at 33.0 µM 42% | [10]; at 1.2 µM -1% | [10]; at 3.7 µM -1% | [10]; [17] -52% | [10]; at 11.0 µM -4% | [10]; at 33.0 µM 3% | [10]; [18] -42% | [10]; at 50.0 µM 30.1% | [10]; at 100.0 µM 51% | [11]; at 1.2 µM 0% | [11]; at 3.7 µM -3% | [11]; at 11.0 µM 0% | [11]; at 33.0 µM 23% | [12]; [17] -67% | [12]; [18] 66% | [12]; at 50.0 µM 65.8% | [13]; at 1.2 µM 0% | [13]; at 3.7 µM -1% | [13]; at 11.0 µM -1% | [13]; at 33.0 µM -1% | [13]; at 100.0 µM 53% | [14]; [17] -65% | [14]; [18] -62% | [14]; at 50.0 µM -0.2% | [15]; at 1.2 µM -12% | [15]; at 3.7 µM -9% | [15]; [17] -68% | [15]; at 11.0 µM -3% | [15]; at 33.0 µM -7% | [15]; [18] 8% | [15]; at 50.0 µM 13.8% | [15]; at 100.0 µM 64% | [16]; at 1.2 µM -1% | [16]; at 3.7 µM -1% | [16]; at 11.0 µM -2% | [16]; at 33.0 µM -2% | [16]; at 100.0 µM 67% | [2]; at 1.2 µM 0% | [2]; at 3.7 µM -1% | [2]; at 11.0 µM -1% | [2]; at 33.0 µM 3% | [3]; [17] -125% | [4]; at 1.2 µM -6% | [4]; at 3.7 µM -2% | [4]; at 11.0 µM 1% | [4]; at 33.0 µM 4%
active: [8]; at 100.0 µM 88% | [9]; [18] 82% | [9]; at 50.0 µM 94.8% | [9]; at 100.0 µM 92% | [11]; at 100.0 µM 80% | [2]; at 100.0 µM 86% | [3]; [18] 80% | [3]; at 50.0 µM 94.6% | [4]; at 100.0 µM 94%
